A short description of this assay: qHTS drug screen for cell cycle checkpoint inhibitors in PARPi-resistant BRCA-mutant ovarian cancer cell lines. (AID 1963452). The following applies: PEO1/OlaR viability, CellTiter-Glo luminescence, 96 h; for Z-AUC: stronger effect = lower value. From the text:
Women's Malignancies Branch, Center for Cancer Research (CCR),
National Cancer Institute (NCI), National Institutes of Health (NIH), Bethesda, MD
Poly (ADP-ribose) polymerase inhibitors (PARPis) have changed the treatment paradigm in breast cancer gene (BRCA) - mutant high-grade serous ovarian carcinoma (HGSC). However, most patients eventually develop resistance to PARPis, highlighting an unmet need for improved therapeutic strategies. Using high-throughput drug screens, we identified ataxia telangiectasia and rad3-related protein/checkpoint kinase 1 (CHK1) pathway inhibitors as cytotoxic and further validated the activity of the CHK1 inhibitor (CHK1i) prexasertib in PARPi-sensitive and -resistant BRCA-mutant HGSC cells and xenograft mouse models. CHK1i monotherapy induced DNA damage, apoptosis, and tumor size reduction. We then conducted a phase 2 study (NCT02203513) of prexasertib in patients with BRCA-mutant HGSC. The treatment was well tolerated but yielded an objective response rate of 6% (1 of 17; one partial response) in patients with previous PARPi treatment. […] BRCA reversion mutation in previously PARPi-treated BRCA-mutant patients was not associated with resistance to CHK1i.
Among others, 1082 oncology drugs, both approved and investigational, were prioritized based on their status in clinical trial development. […] Drugs with average Z-AUC values less than -1.0 in all three cell lines were classified as "hits" resulting in 151 oncology drug hits. The screen also confirmed cross-resistance between olaparib and other PARPis (rucaparib, niraparib, and talazoparib) in PARPi-resistant PEO1/OlaR and PEO4.
[1] G. L. Lin, K. M. Wilson, M. Ceribelli, B. Z. Stanton, P. J. Woo, S. Kreimer, E. Y. Qin, X. Zhang, J. Lennon, S. Nagaraja, P. J. Morris, M. Quezada, S. M. Gillespie, D. Y. Duveau, A. M. Michalowski, P. Shinn, R. Guha, M. Ferrer, C. Klumpp-Thomas, S. Michael, C. McKnight, P. Minhas, Z. Itkin, E. H. Raabe, L. Chen, R. Ghanem, A. C. Geraghty, L. Ni, K. I. Andreasson, N. A. Vitanza, K. E.Warren, C. J. Thomas, M. Monje, Therapeutic strategies for diffuse midline glioma from high-throughput combination drug screening. Sci. Transl. Med. 11, (2019).
[2] T. M. Yamamoto, A. McMellen, Z. L. Watson, J. Aguilera, R. Ferguson, E. Nurmemmedov, T. Thakar, G. L. Moldovan, H. Kim, D. M. Cittelly, A. M. Joglar, E. P. Brennecke, H. Wilson, K. Behbakht, M. J. Sikora, B. G. Bitler, Activation of Wnt signaling promotes olaparib resistant ovarian cancer. Mol. Carcinog. 58, 1770 - 1782 (2019).
PROTOCOL TABLE (as described by Inglese J, Shamu CE and Guy RK. 2007)
SEQUENCE No. (e.g., 1, 2, 3, etc.); […] (e.g., Cells, Incubation, Reagent, etc.); VALUE; DESCRIPTION.
1; Compounds; 20nL; 1536-well white tissue culture-treated plates.
2; Cells; 5 uL; PEO1, PEO4, and PEO1/OlaR cells at 600 cells per well.
3; Incubation; 96 hr; 37C, 95% humidity, 5% CO2.
4; Reagent; 3 uL; CellTiter-Glo (Promega).
5; Incubation; 15 min; room temperature.
6; Detection; Luminescence, PHERAstar (BMG Labtech) plate reader.
NOTES (numbers refer to Sequence numbers above)
1. MIPE 5.0 compounds were acoustically dispensed by Echo Acoustic Liquid Handler (Beckman Coulter Life Sciences). Each compound was plated at an 11-point concentration range with 1:3 dilution. Bortezomib, a proteasome inhibitor (final concentration, 20 uM), was used as a positive.
2. PEO1, PEO4, and PEO1/OlaR were trypsinized and dispensed in 5 uLof growth medium using a Multidrop Combi dispenser at a density of 600 cells per well to allow compounds to be present during the exponential growth phase.
3. Plates were incubated for 96 hours at standard incubator conditions and covered by a stainless steel gasketed lid to prevent evaporation.
4. Three microliters of CellTiter-Glo (Promega) were added to each well.
5. Plates were incubated at room temperature for 15 min with a stainless-steel lid in place.
6. Luminescence readings were taken using PHERAstar (BMG Labtech). […]
In general terms: qHTS replaces the single test concentration by a dilution series.

The mark [1] stands for this setting: measured here: PEO1 parental Z-AUC.

Active and inactive are the calls of the source. The call rests on the fitted dose curve.
Potency means the concentration at half of the fitted maximal effect.

Regarding `CC(C)Nc1cc(-c2c[nH]c(C(=O)N[C@H](CO)c3cccc(Cl)c3)c2)c(Cl)cn1`, the Potency is 8710 nM (active). Besides, the Z-AUC under setting [1] is -1.89. For the same compound, under “measured here: PEO4 Z-AUC”, the Z-AUC is -1.82.

In the case of `COc1cc2c(cc1O)CCN[C@]21CS[C@@H]2c3c(OC(C)=O)c(C)c4c(c3[C@H](COC1=O)N1[C@@H]2[C@H]2c3c(cc(C)c(OC)c3O)C[C@@H]([C@@H]1O)N2C)OCO4`, the Potency was 39.9 nM (active). In addition, the Z-AUC under setting [1] is -2.17. Besides, under “measured here: PEO4 Z-AUC”, the Z-AUC was -1.65.

Turning to `Cc1nc2c(-c3cnc(N)nc3)nc(N3CCOCC3)nc2n1C(C)C`, the Potency is 436 nM (active). Moreover, the Z-AUC under setting [1] is -1.56. In addition, the Z-AUC (measured here: PEO4 Z-AUC) is -1.63.

Turning to `C=Cc1cc(O)cc2nc(-c3ccc(O)c(F)c3)oc12`, the Z-AUC is 0.0399 (inactive). In addition, under setting [1], the Z-AUC was determined as 0.836. Moreover, the Z-AUC (measured here: PEO4 Z-AUC) was 0.548.

On to `OCc1ccccc1O[C@@H]1O[C@H](CO)[C@@H](O)[C@H](O)[C@H]1O`, for which the Z-AUC was 1.58 (inactive). In addition, the Z-AUC under setting [1] worked out at 1.17. Where the note is “measured here: PEO4 Z-AUC”, the Z-AUC is 0.966.

For `C=C1CC[C@@H]2[C@](C)(CO)[C@H](O)CC[C@@]2(C)[C@@H]1C/C=C1/C(=O)OC[C@H]1O`, the Z-AUC was 0.643 (inactive). In addition, the Z-AUC under setting [1] is -0.159. Also, the Z-AUC (measured here: PEO4 Z-AUC) stood at 0.023.

With `O=C(O)C[C@H](O)C[C@H](O)/C=C/c1c(C2CC2)nc2ccccc2c1-c1ccc(F)cc1`, the Z-AUC is -0.947 (inactive). Also, the Z-AUC under setting [1] is -0.553. In addition, the Z-AUC (measured here: PEO4 Z-AUC) is -1.48.

Take `O=C(O)c1cnn(-c2nc3cc(OC(F)(F)F)c(Cl)cc3[nH]2)c1`: the Z-AUC was 0.292 (inactive). The Z-AUC under setting [1] was -0.102. In addition, the Z-AUC (measured here: PEO4 Z-AUC) is -0.0473.

With `CCOC(=O)[C@H]1O[C@@H]1C(=O)N[C@@H](CC(C)C)C(=O)NCCC(C)C`, the Z-AUC is -0.23 (inactive). For the same compound, under setting [1], the Z-AUC is 0.731. For the same compound, the Z-AUC (measured here: PEO4 Z-AUC) came to 0.891.

Consider `C[C@H]1CN(C[C@H](Cc2ccccc2)C(=O)NCC(=O)O)CC[C@@]1(C)c1cccc(O)c1`, for which the Z-AUC was -0.66 (inactive). The Z-AUC under setting [1] is -0.254. For the same compound, the Z-AUC (measured here: PEO4 Z-AUC) is -0.529.

Consider `CC1=C(/C=C/C(C)=C/C=C/C(C)=C/C=C/C=C(C)/C=C/C=C(C)/C=C/C2=C(C)CCCC2(C)C)C(C)(C)CCC1`, for which the Z-AUC is 1.77 (inactive). Further, under setting [1], the Z-AUC is 1.11. In addition, where the note is “measured here: PEO4 Z-AUC”, the Z-AUC came to 0.804.

`C[C@H]1[C@H](C)CC[C@]2(C(=O)O)CC[C@]3(C)C(=CC[C@@H]4[C@@]5(C)C[C@@H](O)[C@H](O)[C@@](C)(CO)[C@@H]5CC[C@]43C)[C@H]12`: the Z-AUC was 1.03 (inactive). The Z-AUC under setting [1] is 0.608. Also, the Z-AUC (measured here: PEO4 Z-AUC) amounted to 0.842.

Take `COc1cc(N2CCC(O)CC2)ccc1Nc1cc(Nc2ccccc2S(=O)(=O)C(C)C)c2cc[nH]c2n1`: the Z-AUC is 0.976 (inactive). For the same compound, the Z-AUC under setting [1] worked out at 1.41. Further, where the note is “measured here: PEO4 Z-AUC”, the Z-AUC is 0.959.

For the compound `O=C(Nc1cccnn1)N1CCC(=Cc2cccc(Oc3ccc(C(F)(F)F)cn3)c2)CC1`, the Z-AUC is -0.753 (inactive). In addition, the Z-AUC under setting [1] is -0.539. The Z-AUC (measured here: PEO4 Z-AUC) is -0.803.

The record behind these values is PubChem BioAssay (NCATS).
